Key:
Assay in all cases: log2 ratio of Biotin-Ahx-Ub-VS probe labelling (fragment/DMSO); higher = less target engagement (more negative = stronger competition), active = hit call of the paper (q ≤ 0.05, log2 ratio ≤ -1)
Details in all cases: compound concentration: 200 uM; treatment time: 3 h
USP34 = USP34 (UniProt Q70CQ2)
In short: (§1)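 Fragment (200 µM) or vehicle was incubated for 3 h with triplicate HEK293T lysate samples of 495 µg, which were then treated with Biotin-Ahx-Ub-VS at 0.5 µM final for 1 h. Labelled DUBs were enriched on NeutrAvidin, digested with LysC and trypsin, and analysed by diaPASEF LC-MS/MS. Values are average log2 fragment/vehicle ratios from an unpaired t-test on global-median-normalised Spectronaut label-free quantities, using proteins with ≥2 unique peptides.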

USP36 = target: T1, USP36 (UniProt Q9P275)
T1 sequence (whole entry): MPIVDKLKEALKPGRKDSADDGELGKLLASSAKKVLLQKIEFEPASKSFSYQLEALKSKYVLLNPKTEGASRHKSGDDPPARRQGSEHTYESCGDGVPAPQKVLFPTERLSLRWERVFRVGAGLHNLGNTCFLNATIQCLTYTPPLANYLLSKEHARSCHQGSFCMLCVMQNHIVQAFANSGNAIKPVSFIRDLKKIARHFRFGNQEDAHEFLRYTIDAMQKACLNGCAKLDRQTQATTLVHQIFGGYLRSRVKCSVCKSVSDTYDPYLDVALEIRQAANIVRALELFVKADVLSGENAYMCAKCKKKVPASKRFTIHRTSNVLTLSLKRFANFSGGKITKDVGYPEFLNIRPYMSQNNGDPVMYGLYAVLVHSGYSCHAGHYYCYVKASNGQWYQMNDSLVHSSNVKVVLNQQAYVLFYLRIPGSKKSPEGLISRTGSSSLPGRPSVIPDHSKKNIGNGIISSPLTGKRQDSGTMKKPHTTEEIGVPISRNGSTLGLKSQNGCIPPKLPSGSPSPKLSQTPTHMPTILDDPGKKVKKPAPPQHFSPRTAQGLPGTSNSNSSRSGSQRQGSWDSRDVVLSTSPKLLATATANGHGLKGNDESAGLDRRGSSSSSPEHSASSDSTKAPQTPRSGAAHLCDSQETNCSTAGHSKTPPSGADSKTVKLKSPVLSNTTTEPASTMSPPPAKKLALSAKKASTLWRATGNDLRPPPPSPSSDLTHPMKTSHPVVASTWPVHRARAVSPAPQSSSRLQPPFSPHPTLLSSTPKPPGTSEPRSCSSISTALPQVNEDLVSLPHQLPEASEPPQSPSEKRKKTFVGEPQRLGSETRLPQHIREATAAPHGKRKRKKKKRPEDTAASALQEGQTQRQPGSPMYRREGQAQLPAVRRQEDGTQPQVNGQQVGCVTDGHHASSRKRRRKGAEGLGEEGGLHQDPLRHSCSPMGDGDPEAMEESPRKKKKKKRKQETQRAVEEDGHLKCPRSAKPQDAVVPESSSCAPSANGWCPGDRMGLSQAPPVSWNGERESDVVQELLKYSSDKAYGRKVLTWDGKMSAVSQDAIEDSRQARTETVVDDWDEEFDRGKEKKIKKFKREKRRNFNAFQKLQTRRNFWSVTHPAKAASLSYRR
In short: as §1

USP38 = target: T2, USP38 (UniProt Q8NB14)
T2 sequence (whole entry): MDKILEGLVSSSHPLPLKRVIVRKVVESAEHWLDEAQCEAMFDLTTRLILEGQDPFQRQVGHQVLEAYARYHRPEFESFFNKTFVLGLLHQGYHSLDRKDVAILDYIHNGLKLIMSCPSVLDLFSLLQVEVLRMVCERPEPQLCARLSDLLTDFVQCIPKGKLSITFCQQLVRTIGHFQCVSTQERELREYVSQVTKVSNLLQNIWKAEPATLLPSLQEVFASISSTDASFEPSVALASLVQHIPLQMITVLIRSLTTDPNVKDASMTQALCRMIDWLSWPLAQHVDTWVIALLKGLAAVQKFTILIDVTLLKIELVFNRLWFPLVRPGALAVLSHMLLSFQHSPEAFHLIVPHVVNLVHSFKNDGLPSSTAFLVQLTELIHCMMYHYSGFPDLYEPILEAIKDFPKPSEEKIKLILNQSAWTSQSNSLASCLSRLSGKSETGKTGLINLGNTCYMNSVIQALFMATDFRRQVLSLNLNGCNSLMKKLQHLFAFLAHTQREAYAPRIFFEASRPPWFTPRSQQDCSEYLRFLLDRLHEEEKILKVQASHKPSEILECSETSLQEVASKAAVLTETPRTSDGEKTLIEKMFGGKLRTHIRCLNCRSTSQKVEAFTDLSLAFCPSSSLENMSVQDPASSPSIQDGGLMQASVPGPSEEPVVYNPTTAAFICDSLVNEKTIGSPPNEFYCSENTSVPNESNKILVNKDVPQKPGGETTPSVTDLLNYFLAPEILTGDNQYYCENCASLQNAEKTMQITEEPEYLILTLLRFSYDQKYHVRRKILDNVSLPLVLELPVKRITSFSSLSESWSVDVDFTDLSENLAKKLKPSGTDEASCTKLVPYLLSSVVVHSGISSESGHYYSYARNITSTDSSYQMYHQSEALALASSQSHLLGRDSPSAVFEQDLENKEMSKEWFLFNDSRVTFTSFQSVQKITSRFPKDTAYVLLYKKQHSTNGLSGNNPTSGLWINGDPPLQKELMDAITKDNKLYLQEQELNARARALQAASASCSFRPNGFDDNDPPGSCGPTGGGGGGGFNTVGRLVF
In short: as §1

USP39 = target: T3, USP39 (UniProt Q53GS9)
T3 sequence (whole entry): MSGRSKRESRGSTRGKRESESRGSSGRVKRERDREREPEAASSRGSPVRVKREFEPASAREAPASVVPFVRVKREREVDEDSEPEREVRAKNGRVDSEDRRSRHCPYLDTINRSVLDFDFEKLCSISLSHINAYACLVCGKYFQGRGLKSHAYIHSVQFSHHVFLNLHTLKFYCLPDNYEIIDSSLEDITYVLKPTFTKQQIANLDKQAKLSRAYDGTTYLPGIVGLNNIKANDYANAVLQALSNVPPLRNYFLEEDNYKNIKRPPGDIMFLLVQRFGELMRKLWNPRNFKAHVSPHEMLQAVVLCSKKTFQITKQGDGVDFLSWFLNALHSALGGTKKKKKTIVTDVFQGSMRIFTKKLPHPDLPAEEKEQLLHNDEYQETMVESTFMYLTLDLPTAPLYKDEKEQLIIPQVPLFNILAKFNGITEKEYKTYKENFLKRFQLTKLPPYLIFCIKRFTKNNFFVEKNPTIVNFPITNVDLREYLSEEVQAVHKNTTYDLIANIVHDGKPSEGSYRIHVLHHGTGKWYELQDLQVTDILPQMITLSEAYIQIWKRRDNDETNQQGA
In short: as §1

USP4 = target: T4, USP4 (UniProt Q13107)
T4 sequence (whole entry): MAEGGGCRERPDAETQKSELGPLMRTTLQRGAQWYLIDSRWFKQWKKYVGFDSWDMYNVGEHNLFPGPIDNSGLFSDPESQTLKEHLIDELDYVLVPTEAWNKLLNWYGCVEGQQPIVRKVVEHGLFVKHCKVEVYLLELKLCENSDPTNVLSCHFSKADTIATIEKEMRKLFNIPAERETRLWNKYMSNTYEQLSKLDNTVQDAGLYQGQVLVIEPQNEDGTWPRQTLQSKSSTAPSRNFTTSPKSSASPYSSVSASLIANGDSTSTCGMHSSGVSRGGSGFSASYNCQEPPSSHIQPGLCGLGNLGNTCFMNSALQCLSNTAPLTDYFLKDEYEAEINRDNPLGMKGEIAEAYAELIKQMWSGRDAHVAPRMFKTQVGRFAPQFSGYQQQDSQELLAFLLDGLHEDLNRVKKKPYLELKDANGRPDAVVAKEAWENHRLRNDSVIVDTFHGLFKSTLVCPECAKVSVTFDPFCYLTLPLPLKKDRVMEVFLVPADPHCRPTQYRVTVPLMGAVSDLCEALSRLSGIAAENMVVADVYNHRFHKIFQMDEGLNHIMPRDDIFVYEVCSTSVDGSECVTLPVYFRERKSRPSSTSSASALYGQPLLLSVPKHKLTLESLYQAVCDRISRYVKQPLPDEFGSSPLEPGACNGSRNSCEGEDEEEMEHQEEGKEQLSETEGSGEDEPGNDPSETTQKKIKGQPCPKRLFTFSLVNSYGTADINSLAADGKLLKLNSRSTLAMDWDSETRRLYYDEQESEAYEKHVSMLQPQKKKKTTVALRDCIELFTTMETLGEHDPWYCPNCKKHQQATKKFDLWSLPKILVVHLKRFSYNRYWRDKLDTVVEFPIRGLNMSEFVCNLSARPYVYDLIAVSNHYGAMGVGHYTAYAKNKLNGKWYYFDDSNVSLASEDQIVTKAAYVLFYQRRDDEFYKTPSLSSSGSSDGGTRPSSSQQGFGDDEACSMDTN
In short: as §1

Measured: log2 ratio of Biotin-Ahx-Ub-VS probe labelling

Chain of USP34 (Q70CQ2 whole entry, the tested form may be a part): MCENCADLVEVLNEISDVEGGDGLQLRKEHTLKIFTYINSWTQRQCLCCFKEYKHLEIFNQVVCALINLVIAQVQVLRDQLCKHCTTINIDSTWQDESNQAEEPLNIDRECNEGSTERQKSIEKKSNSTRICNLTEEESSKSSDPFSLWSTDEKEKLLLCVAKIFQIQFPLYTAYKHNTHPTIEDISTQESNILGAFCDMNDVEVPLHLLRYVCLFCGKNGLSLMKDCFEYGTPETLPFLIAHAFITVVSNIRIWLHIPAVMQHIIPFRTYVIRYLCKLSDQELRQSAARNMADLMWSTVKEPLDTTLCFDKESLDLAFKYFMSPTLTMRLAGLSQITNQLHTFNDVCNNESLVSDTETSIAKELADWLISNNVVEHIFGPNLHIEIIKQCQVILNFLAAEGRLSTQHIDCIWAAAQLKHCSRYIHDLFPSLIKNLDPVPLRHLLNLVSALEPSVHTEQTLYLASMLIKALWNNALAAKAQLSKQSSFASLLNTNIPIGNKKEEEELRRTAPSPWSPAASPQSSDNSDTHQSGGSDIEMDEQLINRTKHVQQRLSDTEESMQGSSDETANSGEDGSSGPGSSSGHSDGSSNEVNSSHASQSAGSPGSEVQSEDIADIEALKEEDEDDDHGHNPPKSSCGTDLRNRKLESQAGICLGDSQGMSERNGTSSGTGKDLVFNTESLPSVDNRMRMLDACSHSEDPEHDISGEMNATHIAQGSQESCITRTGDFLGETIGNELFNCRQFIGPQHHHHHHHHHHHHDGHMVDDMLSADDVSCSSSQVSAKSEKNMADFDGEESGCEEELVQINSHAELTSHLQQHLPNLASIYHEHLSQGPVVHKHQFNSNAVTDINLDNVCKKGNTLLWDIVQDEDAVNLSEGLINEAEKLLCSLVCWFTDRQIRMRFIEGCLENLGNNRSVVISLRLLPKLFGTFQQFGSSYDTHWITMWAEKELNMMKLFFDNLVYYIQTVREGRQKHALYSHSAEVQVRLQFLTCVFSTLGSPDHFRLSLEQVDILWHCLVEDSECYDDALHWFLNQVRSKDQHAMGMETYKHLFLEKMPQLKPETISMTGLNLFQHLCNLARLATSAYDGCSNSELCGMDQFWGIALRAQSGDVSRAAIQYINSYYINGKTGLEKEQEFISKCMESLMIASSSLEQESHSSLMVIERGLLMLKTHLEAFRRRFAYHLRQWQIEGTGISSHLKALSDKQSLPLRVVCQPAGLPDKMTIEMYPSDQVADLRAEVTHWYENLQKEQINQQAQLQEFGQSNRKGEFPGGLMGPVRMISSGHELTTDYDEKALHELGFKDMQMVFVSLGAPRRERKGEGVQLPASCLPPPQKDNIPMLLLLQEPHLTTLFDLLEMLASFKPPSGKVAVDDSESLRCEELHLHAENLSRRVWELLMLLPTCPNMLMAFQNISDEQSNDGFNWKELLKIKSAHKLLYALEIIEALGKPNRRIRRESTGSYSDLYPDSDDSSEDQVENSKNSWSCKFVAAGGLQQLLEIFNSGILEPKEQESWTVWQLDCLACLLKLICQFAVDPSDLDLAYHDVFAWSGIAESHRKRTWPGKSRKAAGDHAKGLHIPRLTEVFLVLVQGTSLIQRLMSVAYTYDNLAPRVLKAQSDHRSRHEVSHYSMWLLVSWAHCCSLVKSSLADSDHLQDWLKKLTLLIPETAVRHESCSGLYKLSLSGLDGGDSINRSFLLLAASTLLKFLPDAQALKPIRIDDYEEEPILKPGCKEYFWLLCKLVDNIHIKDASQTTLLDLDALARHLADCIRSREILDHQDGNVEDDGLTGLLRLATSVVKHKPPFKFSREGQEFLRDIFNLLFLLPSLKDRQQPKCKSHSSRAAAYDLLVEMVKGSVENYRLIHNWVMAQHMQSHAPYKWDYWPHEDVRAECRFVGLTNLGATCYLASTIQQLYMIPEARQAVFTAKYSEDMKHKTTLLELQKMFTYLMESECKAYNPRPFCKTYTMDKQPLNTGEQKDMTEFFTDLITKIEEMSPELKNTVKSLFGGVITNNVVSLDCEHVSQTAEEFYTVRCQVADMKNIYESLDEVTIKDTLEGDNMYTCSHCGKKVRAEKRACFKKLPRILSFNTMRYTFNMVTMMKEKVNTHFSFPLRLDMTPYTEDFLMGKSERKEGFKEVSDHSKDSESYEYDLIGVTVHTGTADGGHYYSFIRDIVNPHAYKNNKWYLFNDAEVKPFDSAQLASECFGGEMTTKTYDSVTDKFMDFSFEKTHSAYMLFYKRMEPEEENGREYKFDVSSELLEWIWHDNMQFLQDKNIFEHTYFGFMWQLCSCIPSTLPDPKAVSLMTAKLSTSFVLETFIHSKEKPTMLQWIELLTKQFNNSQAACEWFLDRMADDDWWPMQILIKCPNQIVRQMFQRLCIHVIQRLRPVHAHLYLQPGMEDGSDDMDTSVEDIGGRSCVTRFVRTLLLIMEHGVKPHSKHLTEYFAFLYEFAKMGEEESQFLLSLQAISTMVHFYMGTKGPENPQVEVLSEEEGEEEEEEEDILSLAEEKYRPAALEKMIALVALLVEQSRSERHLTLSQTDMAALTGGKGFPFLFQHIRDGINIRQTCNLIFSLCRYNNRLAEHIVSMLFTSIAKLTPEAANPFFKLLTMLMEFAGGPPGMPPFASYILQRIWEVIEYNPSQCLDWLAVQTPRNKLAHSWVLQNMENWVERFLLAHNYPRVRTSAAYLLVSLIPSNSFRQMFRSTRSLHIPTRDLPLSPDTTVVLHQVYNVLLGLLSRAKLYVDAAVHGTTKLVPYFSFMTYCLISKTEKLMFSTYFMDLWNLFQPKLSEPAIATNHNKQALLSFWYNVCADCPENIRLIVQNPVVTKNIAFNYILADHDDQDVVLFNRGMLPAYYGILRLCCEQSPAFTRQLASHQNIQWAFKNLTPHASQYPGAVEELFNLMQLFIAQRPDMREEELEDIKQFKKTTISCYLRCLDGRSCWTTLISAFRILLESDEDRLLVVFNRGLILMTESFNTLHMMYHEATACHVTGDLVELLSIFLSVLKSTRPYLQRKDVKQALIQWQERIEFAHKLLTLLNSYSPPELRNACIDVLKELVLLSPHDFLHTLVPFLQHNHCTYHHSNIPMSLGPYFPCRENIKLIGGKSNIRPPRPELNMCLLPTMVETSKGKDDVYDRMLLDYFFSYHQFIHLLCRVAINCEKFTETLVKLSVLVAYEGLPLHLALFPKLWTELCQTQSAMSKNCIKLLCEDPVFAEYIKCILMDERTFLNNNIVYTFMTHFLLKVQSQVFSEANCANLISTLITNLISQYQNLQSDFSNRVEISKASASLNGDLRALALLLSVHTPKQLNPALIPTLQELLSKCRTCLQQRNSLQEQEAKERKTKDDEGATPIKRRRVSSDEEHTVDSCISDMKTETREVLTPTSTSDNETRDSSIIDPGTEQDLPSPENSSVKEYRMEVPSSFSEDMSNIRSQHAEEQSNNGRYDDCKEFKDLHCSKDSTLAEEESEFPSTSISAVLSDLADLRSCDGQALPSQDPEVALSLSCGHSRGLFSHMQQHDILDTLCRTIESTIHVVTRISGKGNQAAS

CN1c2ccccc2C(NC(=O)CCl)CS1(=O)=O (stereo not given)
inactive: USP34 -0.111 | USP36 -0.287 | USP38 -0.071 | USP39 0.00949 | USP4 0.0683
